Results filed as inconclusive are left out. Unmarked numbers belong to inactive results. Activity calls are given as the source filed them. Calls follow the shape of the dose curve; as a rule, active = well fitted inhibition curve with a large enough effect; inconclusive = small, poorly fitted or top-dose-only effect; inactive = flat fitted curve, though single readings scatter.
test system: HaCat; test: Cytotoxic Profiling of Annotated Libraries Using Quantitative High-Throughput Screening (AID 1296008); details: Five cell lines viability, CellTiter-Glo ATP luminescence, 48-72 h; max response: active compounds read low; also: nearly all actives have a fitted effect of over 60% in size
How it was run: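 Cells exposed to compounds for 48 or 72 hr at 37 degrees Celsius. Viability read as ATP-coupled luminescence with CellTiter-Glo after 10 min at room temperature.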
% is scaled to controls: 0 for no effect and ±100 for the full control effect.

Row | SMILES | max response [%] | outcome
1 | COP(=S)(OC)Oc1cc(Cl)c(Cl)cc1Cl | 4.52 | 
2 | CC(Cc1ccccc1)NCCn1cnc2c1c(=O)n(C)c(=O)n2C (configuration not stated) |  | inactive
3 | CCc1cc2c(s1)-n1c(C)nnc1CN=C2c1ccccc1Cl | -1.07 | 
4 | CCN[C@H](C)Cc1cccc(C(F)(F)F)c1 |  | inactive
5 | Nc1ccccc1 |  | inactive
6 | c1ccc2c(c1)sc1ccccc12 | -3.8 | 
7 | COc1ccc2c3c1O[C@H]1[C@H](O)CC[C@H]4[C@@H](C2)N(C)CC[C@@]341 |  | inactive
8 | C[C@]12CC[C@H]3[C@@H](CCC4=CC(=O)CC[C@@H]43)[C@@H]1CC[C@@H]2OC(=O)CCC1CCCCC1 | 2.69 | 
9 | O=C1OC(CCN2CCCCC2)OC1(c1ccccc1)c1ccccc1 (configuration not stated) | 4.71 | 
10 | CN1CCC(O)(c2ccc(F)cc2)C(C(=O)c2ccc(F)cc2)C1 (configuration not stated) |  | inactive
11 | C#C[C@]1(O)CC[C@H]2[C@@H]3CCC4=CC(=O)CC[C@]4(C)[C@H]3CC[C@@]21C | 2.04 | 
12 | C[C@]12CCC(=O)C=C1CC[C@@H]1[C@@H]2CC[C@]2(C)C(=O)CC[C@@H]12 | -13.1 | 
13 | NCCc1ccc(O)cc1 | 1.28 | 
14 | C[C@]12CCC(=O)C=C1CC[C@@H]1[C@@H]2CC[C@@]2(C)[C@H]1CC[C@]2(C)O |  | inactive
15 | CN1C(=O)CCS(=O)(=O)C1c1ccc(Cl)cc1 (configuration not stated) |  | inactive
16 | O=C(CCCN1CCC2(CC1)C(=O)NCN2c1ccccc1)c1ccc(F)cc1 |  | inactive
17 | C[C@]12Cc3cn[nH]c3C[C@@H]1CC[C@@H]1[C@@H]2CC[C@@]2(C)[C@H]1CC[C@]2(C)O | 2.06 | 
